HttQ103 aggreg – qHTS Multiplex Assay to Identify Dual Action Probes in a Cell Model of Huntington: Aggregate Formation (GFP); PC12 HttQ103-GFP aggregates, Acumen cytometry, 40 h; Potency, µM (titrated, usually from 46.1 µM), hits mostly inhibitors; AID 1688, 2009; 220,000 tested, 1.1% active; further: nearly all actives have a fitted effect of over 60% in size
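Ecdysone-promoter PC12 model expressing HTT exon 1 Q103 fused to GFP, induced by tebufenozide at 100 nM final. Compounds titrated; aggregates sized 1–25 µm scored on a 488 nm laser cytometer.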
HTT cytoprotect – qHTS Multiplex Assay to Identify Dual Action Probes in a Cell Model of Huntington: Cytoprotection (ATP) | PC12 HTT-Q103 induced, cytoprotection, ATP luminescence, 40 h | Potency, µM (highest dose often 56.4 µM), most hits filed as activators | 230,000 tested, 0.14% active | AID 1471, 2008; further: nearly all actives have a fitted effect of over 45% in size
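Compounds were screened for protection of PC12 cells against cell death after tebufenozide induction (100 nM final) of mutant Huntingtin exon 1 (Q103) fused to GFP.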
HPGD inh – qHTS Assay for Inhibitors of HPGD (15-Hydroxyprostaglandin Dehydrogenase); 150,000 tested, 4.3% active; purified HPGD, NADH fluorescence kinetic, PGE2 substrate; 15-hydroxyprostaglandin dehydrogenase [NAD(+)] (Homo sapiens), P15428; Potency, µM, actives largely listed as inhibitors; active means well fitted inhibition curve with a large enough effect, not every such curve was filed as active; inconclusive means small, poorly fitted or top-dose-only effect, or another doubt; inactive means no such curve, though single readings can be large or run the other way
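NADH formation kinetics: reaction with 30 uM PGE2 and 1 mM NAD+ (final), 20 nM enzyme, Tris-HCl pH 8 with Tween 20, after 15 min compound preincubation at room temperature. Fluorescence change, last versus first of five reads.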
ALDH1A1 inh – qHTS Assay for Inhibitors of Aldehyde Dehydrogenase 1 (ALDH1A1). Aldehyde dehydrogenase 1A1 (Homo sapiens), P00352. Purified ALDH1A1, NADH fluorescence, propionaldehyde substrate. Potency, µM (highest dose often 75.3 µM), actives largely listed as inhibitors. 220,000 tested, 7.3% active. AID 1030, 2008; active means well fitted inhibition curve with a large enough effect, not every such curve was filed as active; inconclusive means small, poorly fitted or top-dose-only effect, or another doubt; inactive means no such curve, though single readings can be large or run the other way
Target sequence (P00352 whole entry, looked up): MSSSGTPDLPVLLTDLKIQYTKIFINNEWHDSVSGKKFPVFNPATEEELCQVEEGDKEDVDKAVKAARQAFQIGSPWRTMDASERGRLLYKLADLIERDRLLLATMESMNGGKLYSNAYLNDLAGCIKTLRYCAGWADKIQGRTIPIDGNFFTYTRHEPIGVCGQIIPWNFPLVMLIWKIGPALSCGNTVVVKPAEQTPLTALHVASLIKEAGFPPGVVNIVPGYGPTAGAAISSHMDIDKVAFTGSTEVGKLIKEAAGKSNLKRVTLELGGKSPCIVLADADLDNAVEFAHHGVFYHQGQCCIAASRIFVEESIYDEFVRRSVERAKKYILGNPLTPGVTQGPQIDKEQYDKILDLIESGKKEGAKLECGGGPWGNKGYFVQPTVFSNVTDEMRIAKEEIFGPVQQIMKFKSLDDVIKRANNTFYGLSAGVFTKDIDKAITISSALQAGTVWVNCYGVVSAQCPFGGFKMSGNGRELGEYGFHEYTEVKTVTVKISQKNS
Lamin A splicing – qHTS Assay for Modulators of Lamin A Splicing. HeLa LMNA splicing GFP/RFP minigene ratio, 48 h. Potency, µM (titrated, usually from 46.1 µM), hits mostly inhibitors. 200,000 tested, 0.01% active. AID 1487, 2009; active means well fitted inhibition curve with a large enough effect in the signal ratio, with a control signal flat, not every such curve was filed as active; inconclusive means small, poorly fitted or top-dose-only effect, or effect the other way, or a change in a side signal; the % refers to the signal ratio
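S3 HeLa stable clones carrying a lamin A-EGFP splicing minigene plus DsRed2 were seeded at 600 cells/well in Opti-MEM with 2% FBS, pin-dosed and incubated 48 h at 37°C. Acumen cytometry (488 nm) gave the GFP/RFP total-intensity ratio.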
A number is an active result; - = inactive; ? = inconclusive; . = no result given; [ ] = dose if it differs, or a comment. Most compounds without a hit are left out; they make up all but 8.8% or so of the library. Unless noted, the call rests on the fitted dose curve; in most records, active means well fitted curve in the direction sought with a large enough effect; inconclusive means small, poorly fitted or top-dose-only effect, or another doubt; inactive means no such curve, though single readings can be large; an effect the other way counts as inactive or inconclusive.

SMILES	HttQ103 aggreg	HTT cytoprotect	HPGD inh	ALDH1A1 inh	Lamin A splicing
CCOCC(=O)Nc1nc2ccc(S(C)(=O)=O)cc2s1	-	-	-	18µM	-
COc1ccccc1CNC(=O)C1COc2ccccc2O1 (stereo unspecified)	-	-	16µM	-	-
Cn1ncc(C(=O)N2CCN(c3ccccc3)CC2)c1C1CCN(C(=O)OC(C)(C)C)CC1	.	.	.	.	-
COc1ccc(CCNc2ncnc3sccc23)cc1OC	1µM	-[10 µM]	.	-	?
COCCNc1ncnc2ccc(-c3c(C)noc3C)cc12	.	-	.	?	2.82µM
C=CCn1c(=S)[nH]c2scc(-c3ccc(C)o3)c2c1=O	22µM	-[10 µM]	.	?	-
COc1cccc(CNC(=O)CN2C(=O)N(c3cccc(Cl)c3)S(=O)(=O)c3ccccc32)c1OC	.	.	.	.	-
CCOC(=O)N1CCN(S(=O)(=O)c2cc([N+](=O)[O-])ccc2C)CC1	-	-	.	-	.
Cc1cc[n+](-c2nc3ccccc3nc2[N-]S(=O)(=O)c2ccccc2)cc1	?	-[10 µM]	.	?	-
CC(=O)Nc1ccc(OCC(O)CNC2CCCC2)cc1 (stereo unspecified)	?	-	-	18µM	?
CCOC(=O)N1CCC(NC(=O)C2CCCN(C(=O)c3cc4sccc4n3C)C2)CC1 (stereo unspecified)	-	-	-	?	?
CC(NC(=O)c1ccccc1NC(=O)c1ccncc1)c1ccccc1 (stereo unspecified)	-[9.22 µM]	-	.	28µM	.
CC1CCN(S(=O)(=O)c2ccc3c(c2)CCN3)CC1	.	.	.	.	-
COc1cccc(NC(=O)Cc2nc(-c3ccccc3)sc2-c2ccc(C)cc2)c1	-	.	?	25µM	?
CN/S(=N/S(=O)(=O)c1ccccc1)c1ccc(C)cc1 (stereo unspecified)	-	-	-	-	-
CN(C)C(=O)c1ccc(-c2nc(NC3CCNCC3)c3ccccc3n2)cc1	.	-	.	-	-
CCCCSc1nc2c(cc1C#N)CCC2	-	-[0.074 µM]	-	?	-
CCOC(=O)/C(C#N)=C/c1cc2ccccc2nc1N1CCOCC1	-	-[10 µM]	-	25µM	-
O=C(Nc1ccc(N2CCN(C(=O)c3ccco3)CC2)cc1)c1cccnc1Cl	-[9.22 µM]	-[10 µM]	.	-	?
CCC1SC2=NC(C)=C(C(=O)OCC(C)C)C(/C=C/c3ccccc3OC)N2C1=O (stereo unspecified)	-	-	-	-	-
Cc1ccc(SCC(=O)Nc2ccc(S(=O)(=O)Nc3nccs3)cc2)cc1	-	-[10 µM]	-	?	-
Nc1ncc(S(=O)(=O)NCc2ccccc2F)cn1	.	.	.	.	-
NC(N)=Nc1nc(C2COc3ccccc3O2)cs1 (stereo unspecified)	-	-[10 µM]	-	-	?
O=C(NCCc1ccccn1)c1cccc(S(=O)(=O)N2CCCCCC2)c1	-	-	-	-	-
CCc1c(C(=O)Nc2ccccc2)c(C)[nH]c(=S)c1C#N	-[9.22 µM]	-	20µM	3.5µM	-
SMILES	HttQ103 aggreg	HTT cytoprotect	HPGD inh	ALDH1A1 inh	Lamin A splicing
COC(=O)C1(CC(C)C)C=C2C(=C(C(C)C)C(=O)C2C)CN1 (stereo unspecified)	.	-	?	35µM	.
CCCCCC(=O)Nc1cccc(C2=NOC3(C2)C[C@H](C(N)=O)N(C(=O)c2ccccc2C(=O)c2ccccc2)C3)c1 (stereo partly specified)	-[9.22 µM]	-[10 µM]	.	.	.
Cc1cccc(N2CCN(C(=S)c3ccc([N+](=O)[O-])cc3)CC2)c1	-	-[10 µM]	7.9µM	2.5µM	?
CCCN(CCC)C1=CC(=[N+]2CCCC2)CC(C)(C)C1	11µM	-[0.074 µM]	-	-	?
S=c1[nH]ncn1/N=C/c1cccc(Oc2ccccc2)c1	-	-	10µM	18µM	-
Cc1ccc(NC(=O)c2nn(C34CC5CC(CC(C5)C3)C4)cc2[N+](=O)[O-])cc1	?	-	-	0.028µM	?
CCOC(=O)CSc1nc2ccccc2c(=O)n1CC1CCCC1	-	-[10 µM]	-	?	-
CCN1C(=O)/C(=C/c2cc(C)n(C)c2C)SC1=Nc1ccc(OC)cc1	-	-	-	1.26µM	-
CC(C)CC(C(=O)NCCc1ccccc1)N1Cc2ccccc2C1=O (stereo unspecified)	.	.	.	.	-
O=[N+]([O-])c1cccc(CNCc2ccccc2)c1	-[9.22 µM]	-[10 µM]	.	-	.
Cc1ccc(-c2n[nH]c(=S)n2/N=C/c2ccncc2)cc1	?	-	.	-	.
CCN(CC)S(=O)(=O)c1ccc2c(c1)c(=O)c(C(=O)NCc1cccs1)cn2C	-	.	-	11.2µM	-
COC(=O)C(C)n1cnc2c(nnn2Cc2ccc(Cl)cc2)c1=O (stereo unspecified)	-	?	28.2µM	-	-
CC(=O)c1ccc(NC(=O)CCSCCC(=O)Nc2ccc(C(C)=O)cc2)cc1	-	-	-	40µM	-
Cc1ccc(OCCN2C(=O)C(=O)c3cccc(C)c32)cc1	-[9.22 µM]	-[10 µM]	.	0.2µM	?
CCOc1ccc(/C=C/C2=Cc3c(sc(NC(=O)CSc4n[nH]c(N)n4)c3C#N)C(C)(C)C2)cc1	?	-	?	25µM	?
Cc1cc(SCC(=O)N/N=C/c2ccc(O)cc2O)c(C)cc1Br	7.9µM	-	20µM	-	?
O=C(CSc1nc(C2CC2)nc2sc3c(c12)CCCC3)NCc1ccco1	-	-[10 µM]	-	-	-
C=CCn1c(-c2ccc(S(=O)(=O)N3CCOCC3)cc2)csc1=Nc1ccccc1	?	-	-	?	-[0.0737 µM]
Cc1cc(C)c(C(=O)Nc2ccccc2)c(SCC(=O)Nc2ccc(Br)cc2C)n1	.	.	.	.	-
COc1ccccc1NS(=O)(=O)c1cccc(C(=O)NN)c1	-	-	-	4µM	-
O=C(/C=C/c1ccc(Cl)cc1)NC(=S)Nc1ccc(N2CCOCC2)c(Cl)c1	-	-[10 µM]	.	14µM	-
O=C(CP(=O)(c1ccccc1)c1ccccc1)N/N=C/c1cc(Br)cc(Br)c1O	11µM	?	0.14µM	-	?
Cc1ccccc1-c1nc(NC2CCNCC2)c2ccccc2n1	.	-	-	-	-
CC(C)(C)c1ccc(C(=O)N2CCN(Cc3cc(=O)n4nc(-c5ccccc5F)sc4n3)CC2)cc1	.	.	.	.	-
COc1cc2[nH]c(=S)nc(NCCCOC(C)C)c2cc1OC	-	-	18µM	?	-
Cc1oc(C)c2c(=O)ccc3c(c12)OC(N)=C(C#N)C3c1ccc(F)cc1 (stereo unspecified)	-	-	25µM	14µM	?
CCCCCC[C@@H]([C@@H](C)O)n1cnc2c(N)ncnc21	.	-	-	-	?
Cc1ccc(C(=O)c2cncc(Br)c2)cc1	14µM	-	-	-	-
CN1C(=O)c2cccc3c(S(=O)(=O)NCc4ccco4)ccc1c23	-	-[10 µM]	-	14µM	?
